# Shown are actives, neighbours in structure and some others; about 19% of the full set was active somewhere.
# DT40 TDP1 no CPT – qHTS for Inhibitors of human tyrosyl-DNA phosphodiesterase 1 (TDP1): qHTS in cells in absence of CPT; DT40 Tdp1-/- hTDP1 cells, no CPT, ATP luminescence, 48 h; AID 686978, 2013; actives 15% (n = 420,000); Potency, µM (series often up to 46.2 µM), for inactives: at the highest dose activity change, negative = growth inhibition, most hits filed as inhibitors; also: potency is read from the fitted curve at half-maximal effect; nearly all actives have a fitted effect of over 55% in size
#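 No-CPT arm: Tdp1-/-;hTDP1 DT40 cells (400/well) plus compounds, incubated ≥48 hr at 37 °C. Readout CellTiter-Glo luminescence.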
# HT1080 IDH1KD tx – toxicity to HT-1080 IDH1 knockdown cells (counter line); actives 2% (n = 360,000); Potency, µM (top dose mostly 46.1 µM), for the others: at the top dose activity, negative = toxicity, actives largely listed as cytotoxic; HT-1080 IDH1 knockdown viability, ATP luminescence, 48 h;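 also: potency is read from the fitted curve at half-maximal effect; 0% = DMSO wells and -100% = cell-free medium wells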
#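 In this qHTS, HT-1080 cells depleted of IDH1 are exposed for 48 h at 37 °C to compound titrations. Toxicity is scored from CellTiter-Glo luminescence, with DMSO as full viability and medium alone as none.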
# HT1080NT lethal – kills 2HG-producing HT-1080-NT fibrosarcoma cells. actives 1.6% (n = 360,000). HT-1080-NT fibrosarcoma viability, CellTiter-Glo ATP luminescence, 48 h. AID 686970. Potency, µM (series often up to 46.1 µM), for inactives: top-dose activity, negative = less viability, most hits filed as cytotoxic;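 also: NT is the 2HG producing partner of a matched IDH1 knockdown line; potency is read from the fitted curve at half-maximal effect; 0% = DMSO-treated cells and -100% = media-only wells without cells; nearly all actives have a fitted effect of over 55% in size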
#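 Read-out is CellTiter-Glo luminescence after 10 minutes at room temperature, following 48 hours' compound treatment of HT-1080-NT cells (750 cells/well, RPMI, 5% FBS, 37 degrees C).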
# TDP1 cell CPT – growth inhibition of DT40 Tdp1-/-;hTDP1 cells with camptothecin (screen for TDP1 inhibitors); chicken DT40 Tdp1-/-;hTDP1 cells + 20 nM CPT, ATP luminescence, 48 h; Potency, µM (highest dose often 46.2 µM), inactives show at the top dose activity change, negative = growth inhibition, actives largely listed as inhibitors; actives 12% (n = 420,000); AID 686979; also: potency is read from the fitted curve at half-maximal effect; nearly all actives have a fitted effect of over 55% in size
#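 Cell growth measured by CellTiter-Glo luminescence after a minimum 48 h, 37 C compound exposure with 20 nM CPT in Tdp1-knockout DT40 cells stably expressing hTDP1, seeded 400/well; qHTS titration format.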
# IL-1B inflam inh – blocks inflammasome-driven IL-1 beta release | THP-1 LPS/ATP IL-1B secretion, AlphaLISA, 16 h; hits give low values | activity change, % at 57.5 µM | actives 4.7% (n = 360,000) | AID 743279; in the data active = activity change below about -50%; inconclusive = mostly about -30% to -49%
#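 Secreted IL-1B measured by AlphaLISA bead assay after 16 h compound exposure of THP-1 cells; compounds (final up to 57.5 uM) added 1 h before LPS (250 ng/mL) and ATP (1.25 mM) stimulation; lower signal means less secretion.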
# uPA surface inh – cell surface uPA generation inhibition. AID 540303. Potency, µM (titrated, usually from 38.3 µM), for inactives: at the highest dose activity change, negative = inhibition, actives largely listed as inhibitors. cell surface uPA generation assay, qHTS. actives 0.31% (n = 330,000); active = well fitted inhibition curve with a large enough effect; inconclusive = small, poorly fitted or top-dose-only effect; inactive = no such curve, though single readings can be large or run the other way; tested in mouse RAW 264.7 cells; also: potency is read from the fitted curve at half-maximal effect; nearly all actives have a fitted effect of over 55% in size
# The depositor's hits bear a star; ? = inconclusive; nt = no result given; [ ] = remark or other dose. Unless noted, calls follow the shape of the dose curve; as a rule, active = well fitted curve in the direction sought with a large enough effect; inconclusive = small, poorly fitted or top-dose-only effect, or another doubt; inactive = no such curve, though single readings can be large; an effect the other way counts as inactive or inconclusive. Unless noted, % is scaled to controls: 0 for no effect and ±100 for the full control effect.
SMILES,DT40 TDP1 no CPT,HT1080 IDH1KD tx,HT1080NT lethal,TDP1 cell CPT,IL-1B inflam inh,uPA surface inh
COc1ccc(N(Cc2cc3cccc(C)c3[nH]c2=O)C(=O)c2cccc(Cl)c2)cc1,8.2µM*,nt,nt,10µM*,nt,nt
CCn1c(=O)c2sccc2n2c(CCC(=O)N3CCN(c4ccccc4OC)CC3)nnc12,-24%,nt,nt,-20%,nt,nt
CN(C)c1ccc(CC(=O)N2CCCCC2c2cc(C(=O)Nc3ccccc3)no2)cc1 (stereo not given),26µM*,12%,17%,21µM*,0,nt
CC1=CC(=C2C(=O)c3ccccc3C2=O)C=C(C)O1,?,0%,4%,10µM*,-4,-1%
Cc1cnc(CNc2ncnc3ccc(-c4ccccc4C#N)cc23)cn1,-23%,nt,nt,-5%,nt,nt
O=C1NC(=O)C2C3OC(C(Br)C3Br)C12 (stereo not given),1%,0%,2%,10%,-6,nt
O=C(CCCC1=NS(=O)(=O)c2ccccc2N1)Nc1ccccc1,-17%,-5%,3%,3%,-3,13%
CC1(C)Cc2c(c(-c3ccco3)nc3sc4c(NCCO)ncnc4c23)CO1,9.2µM*,-3%,-5%,23µM*,4,?
O=C(CC(=O)c1cccs1)c1ccncc1,29µM*,-2%,0%,21µM*,-10,-4%
O=C(Nc1ccc(Cl)cc1)c1cc(S(=O)(=O)Nc2ccccn2)ccc1Cl,16µM*,-28%,-22%,?,25,1%
COc1cccc(/C=C2\CCc3ccccc3C2=O)c1,?,?,?,?,-6,-1%
CC1CS(=O)(=O)CCN1/N=C/c1ccc([N+](=O)[O-])o1 (stereo not given),?,nt,nt,-9%[21.1 µM],nt,nt
COC(=O)c1ccccc1C(=O)N1CCOc2ccc(CN3CCN(c4ccccn4)CC3)cc2C1,-11%,nt,nt,2%[9.04 µM],nt,nt
COc1ccc(C(=O)COC(=O)C2CCN(c3ccc(C(F)(F)F)cn3)CC2)c(OC)c1,21µM*,14%,18%,?,17,7%
CCS(=O)(=O)c1ncc(N(Cc2ccco2)Cc2sccc2C)c(C(=O)Nc2cc(C)ccc2C)n1,21µM*,nt,nt,?,nt,nt
CSc1ncc(C(=O)N2CCN(c3cc(C)ccc3C)CC2)c(C)n1,?,nt,nt,21µM*,nt,nt
Cc1oc(-c2ccc(Cl)cc2)nc1CN1CCC(C(=O)NCc2cccnc2)CC1,?,-18%,-17%,-3%,-58*,1%
COc1ccc2[nH]cc(CCNC(=O)COc3cc(C)cc4oc(=O)cc(C)c34)c2c1,?,-2%,-2%,?,-14,17%
CN(C)c1ncc2nc(-c3ccccc3)c(=O)n(Cc3cccs3)c2n1,11%,nt,nt,13%,nt,nt
CCc1nn(-c2ccccc2)c2nc(-c3ccc(O)cc3)c3cc(OC)c(OC)cc3c12,-21%,nt,nt,1%,nt,nt
CCc1nc(NCCN2CCOCC2)c(C#N)c2c1CCCC2,-20%,-7%,-9%,3.3µM*,-6,-2%
O=C(CCNC(=O)c1ccc([N+](=O)[O-])cc1)Nc1nc2ccccc2[nH]1,-29%,14%,12%,-4%,-6,1%
